# Experimental data from the supplement of paper PMC10127200.
# Counter-ions that a name gives are not always drawn.
# Legend:
# Assay in all cases: Euclidean distance of Cell Painting phenotypic profile (signed KS, 77 features) to DMSO centroid (dimensionless distance); 5 or 10 uM (library dependent); higher = stronger phenotypic change vs DMSO (phenoactivity)
# Conditions in all cases: 48 h
# 786-O = system: 786-O
# Outline: (§1)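 Stained cells were imaged confocally at 20X with 9 fields per well, after 48 h of exposure to library compounds at 10 or 5 uM (set by library; 0.1% DMSO final). The cells were five cancer lines and a healthy fibroblast line. From the images, Harmony extracted 77 features, each expressed as a signed Kolmogorov-Smirnov statistic relative to same-plate vehicle wells. Phenoactivity is measured as Euclidean distance to the median vehicle profile, using plate-position-corrected, correlation-weighted profiles averaged across replicates at the top dose.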
# A549 = system: A549
# Outline: as §1
# DU145 = system: DU145
# Outline: as §1
# FB = system: FB
# Outline: as §1
# HEPG2 = system: HEPG2
# Outline: as §1
# OVCAR4 = system: OVCAR4
# Outline: as §1
smiles,measurement,setting,value
CC(C)(CO)c1cc2cc(NC(=O)C3(c4ccc5c(c4)OC(F)(F)O5)CC3)c(F)cc2n1C[C@@H](O)CO,Euclidean distance,786-O,1.47
same,Euclidean distance,A549,1.89
same,Euclidean distance,DU145,1.24
same,Euclidean distance,FB,2.93
same,Euclidean distance,HEPG2,0.904
same,Euclidean distance,OVCAR4,2.17
Cc1cc(=O)oc2cc(O)ccc12 [4-Methylumbelliferone (4-MU)],Euclidean distance,786-O,0.739
same,Euclidean distance,A549,0.856
same,Euclidean distance,DU145,0.979
same,Euclidean distance,FB,0.746
same,Euclidean distance,HEPG2,0.603
same,Euclidean distance,OVCAR4,0.95
NCCOB(c1ccccc1)c1ccccc1 [2-Aminoethyl Diphenylborinate (2-APB)],Euclidean distance,786-O,1.61
same,Euclidean distance,A549,0.835
same,Euclidean distance,DU145,1
same,Euclidean distance,FB,0.968
same,Euclidean distance,HEPG2,0.822
same,Euclidean distance,OVCAR4,1.13
C[C@@H](O)[C@H]1C(=O)N2C(C(=O)O)=C(SCCNC=N)C[C@H]12 [Imipenem],Euclidean distance,786-O,0.957
same,Euclidean distance,A549,1.45
same,Euclidean distance,DU145,0.986
same,Euclidean distance,FB,0.737
same,Euclidean distance,HEPG2,0.883
same,Euclidean distance,OVCAR4,0.789
Cc1cc2c(cc1CC(=O)c1sccc1S(=O)(=O)Nc1onc(C)c1Cl)OCO2 [Sitaxentan sodium],Euclidean distance,786-O,0.839
same,Euclidean distance,A549,0.821
same,Euclidean distance,DU145,0.942
same,Euclidean distance,FB,0.796
same,Euclidean distance,HEPG2,0.95
same,Euclidean distance,OVCAR4,1.46
CCCCN(CCCC)CC(O)c1cc(Cl)cc2c1-c1ccc(Cl)cc1/C2=C/c1ccc(Cl)cc1 (stereo not given) [Lumefantrine],Euclidean distance,786-O,1.17
same,Euclidean distance,A549,1.42
same,Euclidean distance,DU145,0.953
same,Euclidean distance,FB,0.94
same,Euclidean distance,HEPG2,0.895
same,Euclidean distance,OVCAR4,0.763
O=C(O)c1cc(=O)c2c(OCC(O)COc3cccc4oc(C(=O)O)cc(=O)c34)cccc2o1 [Disodium Cromoglycate],Euclidean distance,786-O,0.952
same,Euclidean distance,A549,0.486
same,Euclidean distance,DU145,1.78
same,Euclidean distance,FB,1.02
same,Euclidean distance,HEPG2,0.769
same,Euclidean distance,OVCAR4,1.05
CNCc1ccc(C)c(NC(=O)c2ccc(Nc3nc(-c4ccccc4)c4ccccc4n3)cc2)c1,Euclidean distance,786-O,5.12
same,Euclidean distance,A549,4.68
same,Euclidean distance,DU145,3.37
same,Euclidean distance,FB,4.9
same,Euclidean distance,HEPG2,5.84
same,Euclidean distance,OVCAR4,4.54
Cc1cn([C@H]2C[C@H](N=[N+]=[N-])[C@@H](CO)O2)c(=O)[nH]c1=O [Zidovudine],Euclidean distance,786-O,1.52
same,Euclidean distance,A549,0.708
same,Euclidean distance,DU145,1.19
same,Euclidean distance,FB,1.2
same,Euclidean distance,HEPG2,1.54
same,Euclidean distance,OVCAR4,0.957
CCCCOc1ccc(OCCCN2CCOCC2)cc1 [Pramoxine HCl],Euclidean distance,786-O,1.3
same,Euclidean distance,A549,0.99
same,Euclidean distance,DU145,1.08
same,Euclidean distance,FB,0.528
same,Euclidean distance,HEPG2,0.51
same,Euclidean distance,OVCAR4,1.2
C[n+]1cc2c3c(ccc2c2ccc4cc5c(cc4c21)OCO5)OCO3 [Sanguinarine chloride],Euclidean distance,786-O,5.34
same,Euclidean distance,A549,5
same,Euclidean distance,DU145,7.6
same,Euclidean distance,FB,6.48
same,Euclidean distance,HEPG2,4.82
same,Euclidean distance,OVCAR4,5.76
CC(C)CCCC(C)N (stereo not given) [Octodrine (2-Amino-6-methylheptan)],Euclidean distance,786-O,1.17
same,Euclidean distance,A549,0.649
same,Euclidean distance,DU145,0.851
same,Euclidean distance,FB,1.24
same,Euclidean distance,HEPG2,1.34
same,Euclidean distance,OVCAR4,1.4
Cn1cc(CNCC2CCN(c3ncc(C(=O)NO)cn3)CC2)c2ccccc21,Euclidean distance,786-O,2.78
same,Euclidean distance,A549,4.19
same,Euclidean distance,DU145,3.88
same,Euclidean distance,FB,3.5
same,Euclidean distance,HEPG2,4.44
same,Euclidean distance,OVCAR4,3.65
CC(=O)OCC[N+](C)(C)C [Acetylcholine iodide],Euclidean distance,786-O,0.893
same,Euclidean distance,A549,0.442
same,Euclidean distance,DU145,0.869
same,Euclidean distance,FB,0.877
same,Euclidean distance,HEPG2,0.594
same,Euclidean distance,OVCAR4,1.19
Cc1cc([C@@H](C)Nc2ccccc2C(=O)O)c2nc(N3CCOCC3)cc(=O)n2c1,Euclidean distance,786-O,1
same,Euclidean distance,A549,1.82
same,Euclidean distance,DU145,1.52
same,Euclidean distance,FB,1.71
same,Euclidean distance,HEPG2,1.59
same,Euclidean distance,OVCAR4,3.2
O=C(Nc1cnn2ccc(N3CCC[C@@H]3c3cc(F)ccc3F)nc12)N1CC[C@H](O)C1 [Larotrectinib (LOXO-101) sulfate],Euclidean distance,786-O,0.597
same,Euclidean distance,A549,0.899
same,Euclidean distance,DU145,1.05
same,Euclidean distance,FB,0.634
same,Euclidean distance,HEPG2,0.551
same,Euclidean distance,OVCAR4,1.27
NNc1nncc2ccccc12 [Hydralazine HCl],Euclidean distance,786-O,1.33
same,Euclidean distance,A549,1.23
same,Euclidean distance,DU145,0.857
same,Euclidean distance,FB,1.33
same,Euclidean distance,HEPG2,0.411
same,Euclidean distance,OVCAR4,0.975
CCOC(=O)OC(C)OC1=C(C(=O)Nc2ccccn2)N(C)S(=O)(=O)c2ccccc21 (stereo not given) [Ampiroxicam],Euclidean distance,786-O,1.26
same,Euclidean distance,A549,1.35
same,Euclidean distance,DU145,0.928
same,Euclidean distance,FB,0.606
same,Euclidean distance,HEPG2,0.41
same,Euclidean distance,OVCAR4,1.47
CC(O)Cn1cnc2c1c(=O)n(C)c(=O)n2C (stereo not given) [Proxyphylline],Euclidean distance,786-O,1.48
same,Euclidean distance,A549,0.998
same,Euclidean distance,DU145,0.788
same,Euclidean distance,FB,0.934
same,Euclidean distance,HEPG2,0.686
same,Euclidean distance,OVCAR4,1.03
CO[C@@]1(NC(=O)Cc2cccs2)C(=O)N2C(C(=O)O)=C(COC(N)=O)CS[C@@H]21 [Cefoxitin],Euclidean distance,786-O,0.82
same,Euclidean distance,A549,0.39
same,Euclidean distance,DU145,0.617
same,Euclidean distance,FB,0.482
same,Euclidean distance,HEPG2,0.307
same,Euclidean distance,OVCAR4,1.03
Nc1nc(NC2CC2)c2ncn([C@H]3C=C[C@@H](CO)C3)c2n1 [Abacavir sulfate],Euclidean distance,786-O,1.09
same,Euclidean distance,A549,1.86
same,Euclidean distance,DU145,1.39
same,Euclidean distance,FB,1.19
same,Euclidean distance,HEPG2,0.688
same,Euclidean distance,OVCAR4,1.74
Clc1ccc2nsnc2c1NC1=NCCN1 [Tizanidine],Euclidean distance,786-O,1.07
same,Euclidean distance,A549,0.538
same,Euclidean distance,DU145,0.815
same,Euclidean distance,FB,0.569
same,Euclidean distance,HEPG2,0.572
same,Euclidean distance,OVCAR4,0.608
Cc1cc(F)c(Nc2ncnc3cc(OCc4ccccc4)ccc23)cc1O,Euclidean distance,786-O,1.83
same,Euclidean distance,A549,0.984
same,Euclidean distance,DU145,0.521
same,Euclidean distance,FB,1.8
same,Euclidean distance,HEPG2,0.631
same,Euclidean distance,OVCAR4,0.745
C[C@H]1c2cccc(O)c2C(=O)C2=C(O)[C@]3(O)C(=O)C(C(N)=O)=C(O)[C@@H](N(C)C)[C@@H]3[C@@H](O)[C@@H]21 [Doxycycline],Euclidean distance,786-O,1.5
same,Euclidean distance,A549,1.3
same,Euclidean distance,DU145,0.845
same,Euclidean distance,FB,0.954
same,Euclidean distance,HEPG2,0.564
same,Euclidean distance,OVCAR4,1.67
COC(=O)C1=CO[C@@H](O)[C@@H]2C(CO)=CC[C@H]12 [Genipin],Euclidean distance,786-O,1.19
same,Euclidean distance,A549,1.13
same,Euclidean distance,DU145,0.882
same,Euclidean distance,FB,1.15
same,Euclidean distance,HEPG2,0.828
same,Euclidean distance,OVCAR4,1.35
